Screening results from PubChem.
Compounds with a hit are over-represented: about 8.8% of the library has one in this group of screens.
KB-3-1 cytotox: kills parental KB-3-1 adenocarcinoma cells; AID 1347075; 1.4% of 400,000 active; Potency, µM (doses to about 46.1 µM), hits mostly cytotoxic; KB-3-1 viability, CellTiter-Glo ATP luminescence, 72 h; further: nearly all actives have a fitted effect of over 60% in size
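Luminescent ATP read-out (CellTiter-Glo) measures survival of drug-naive KB-3-1 cells after 72 h compound exposure at 37 °C. Titration series was screened from lowest to highest concentration, with DMSO vehicle plates as background controls.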
IL1B secr inh: inflammasome signaling inhibition, IL-1 beta readout; THP-1 LPS/ATP IL-1B secretion, AlphaLISA, 16 h; hits give low values; activity change, % at 57.5 µM; 4.7% of 360,000 active; AID 743279; in the data active means activity change below about -50%; inconclusive means mostly about -30% to -49%
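THP-1 cells pretreated 1 hr with compounds (up to 57.5 uM final), then stimulated with LPS (250 ng/mL final) plus ATP (1.25 mM final); secreted IL-1B measured by AlphaLISA after 16 hr, decreased signal indicating inhibition.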
HT1080NT lethal: kills 2HG-producing HT-1080-NT fibrosarcoma cells | HT-1080-NT fibrosarcoma viability, CellTiter-Glo ATP luminescence, 48 h | Potency, µM (doses to about 46.1 µM), usual class: cytotoxic | AID 686970 | 1.6% of 360,000 active;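 further: NT is the 2HG producing partner of a matched IDH1 knockdown line; nearly all actives have a fitted effect of over 55% in size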
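Viability of the 2HG-overproducing fibrosarcoma line after 48 hours of compound exposure at 37 degrees C was determined by luminescence with CellTiter-Glo, and concentration-effect curves were then fitted and categorized.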
KB-V1 MDR tox: KB-V1 MDR subline cytotoxicity; Potency, µM (highest dose often 46.1 µM), hits mostly cytotoxic; 3.4% of 400,000 active; KB-V1 MDR cells viability, CellTiter-Glo, 72 h; further: nearly all actives have a fitted effect of over 60% in size
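Potencies derive from concentration-effect curves fitted to normalized luminescence (CellTiter-Glo) of KB-V1 cells treated for 72 h at 37 degrees C in phenol-red-free DMEM containing 10% FBS.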
HT1080 IDH1KD tx: HT-1080 IDH1 knockdown cell toxicity (counter line). HT-1080 IDH1 knockdown viability, ATP luminescence, 48 h. Potency, µM (highest dose often 46.1 µM), most hits filed as cytotoxic. 2% of 360,000 active. AID 686971
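Luminescent ATP read-out (CellTiter-Glo, 10 min at room temperature) after 48 h compound exposure at 37 °C gave viability of IDH1-knockdown HT-1080 cells. Activity was normalised to DMSO and cell-free wells, then fitted as concentration-response curves.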
Each line names hits and unclear results; the compound was inactive in the other large screens. Unless noted, the call rests on the fitted dose curve; in most records, active means well fitted curve in the direction sought with a large enough effect; inconclusive means small, poorly fitted or top-dose-only effect, or another doubt; inactive means no such curve, though single readings can be large; an effect the other way counts as inactive or inconclusive.

Cc1ccsc1/C=C(\C(=O)c1ccc(OC(C)C)cc1)c1nc2ccccc2o1	IL1B secr inh -67, KB-V1 MDR tox inconclusive
COc1ccc(-c2nnn(CC(=O)N(Cc3ccc(F)cc3)C(C(=O)NC3CCCC3)c3ccc(F)cc3)n2)cc1 (stereo not drawn)	HT1080NT lethal inconclusive, KB-V1 MDR tox inconclusive
CCOC(=O)/C(=N/Nc1ccc(C)cc1)S(=O)(=O)c1ccc(Cl)cc1	IL1B secr inh inconclusive, HT1080NT lethal inconclusive, KB-V1 MDR tox 16.4µM, HT1080 IDH1KD tx inconclusive
CC(C)(C)c1ccc(C(=O)Nc2ccc(C(=O)NCc3cccnc3)cc2)cc1	HT1080NT lethal 1.6µM, HT1080 IDH1KD tx 1µM
CCOC(=O)C1=CCN(S(=O)(=O)c2ccccc2C)C1c1cccc(Cl)c1 (stereo not drawn)	KB-3-1 cytotox inconclusive, KB-V1 MDR tox 21µM, HT1080 IDH1KD tx inconclusive
Cn1c2ccccc2c2nnc(SCC(=O)NCc3ccoc3)nc21	KB-V1 MDR tox inconclusive
COc1cc2c(cc1OC)C(C)N(C(=O)Nc1cc(C)cc(C)c1)CC2 (stereo not drawn)	KB-3-1 cytotox inconclusive, HT1080NT lethal 6.5µM, KB-V1 MDR tox 6.5µM, HT1080 IDH1KD tx 7.3µM
CC(NCC(O)COc1ccc2ccccc2c1)c1ccccc1 (stereo not drawn)	KB-3-1 cytotox inconclusive, IL1B secr inh -94.4, HT1080NT lethal 18.4µM, KB-V1 MDR tox inconclusive, HT1080 IDH1KD tx 13µM
CCCC(=O)NCc1nc2ccccc2n1CC(=O)c1ccccc1	none
CN(C)CCN(C(=O)CCS(=O)(=O)c1ccccc1)c1nc2c(F)cccc2s1	none
CCN(CC)CCCN=Cc1c(-c2ccccc2)[nH]n(-c2nc3ccccc3s2)c1=O	none
Cc1ccc2nc(C(C)(C)C)c(Cc3cccc(F)c3)n2c1	HT1080NT lethal 16µM, HT1080 IDH1KD tx 23µM
O=C(O)C1Cc2[nH]cnc2C(c2ccccc2O)N1 (stereo not drawn)	none
O=C1Nc2ccccc2-n2nnnc2C1N1CCN(CCN2CCOCC2)CC1 (stereo not drawn)	none
CC(Oc1ccccc1)C(=O)Nc1nc(-c2ccccn2)cs1 (stereo not drawn)	KB-3-1 cytotox inconclusive, IL1B secr inh -103, HT1080 IDH1KD tx inconclusive
O=c1[nH]c(CN2CCN(c3ccc(O)cc3)CC2)nc2scc(-c3ccc(Cl)cc3)c12	KB-3-1 cytotox inconclusive, HT1080NT lethal inconclusive, HT1080 IDH1KD tx 21µM
O=C(Cc1ccc(N2CCNC2=O)cc1)N1CCCC(Nc2ccc(F)c(F)c2)C1 (stereo not drawn)	KB-3-1 cytotox 7.3µM, HT1080NT lethal 3.3µM, HT1080 IDH1KD tx 2.9µM
COc1ccc(C(=O)Oc2cccc3cccnc23)cc1[N+](=O)[O-]	HT1080 IDH1KD tx 16.4µM
Cc1ccc(C(=O)NCC(=O)OCC(=O)c2ccc3ccccc3c2)cc1	none (no result: IL1B secr inh, HT1080NT lethal, HT1080 IDH1KD tx)
Cc1ccc(-c2cc(C(=O)O)c3cc(Br)ccc3n2)o1	KB-V1 MDR tox inconclusive
COc1ccc(OCCCCn2c(CO)nc3ccccc32)cc1	none
Cc1ccc(SCc2cn3c(C)csc3n2)cc1	HT1080NT lethal 35µM, HT1080 IDH1KD tx inconclusive
COc1ccc(N(CC(O)Cn2c3ccccc3c3ccccc32)S(=O)(=O)c2ccccc2)cc1 (stereo not drawn)	KB-3-1 cytotox inconclusive, KB-V1 MDR tox 23µM, HT1080 IDH1KD tx inconclusive
COc1ccccc1C(=O)NCC(=O)OCCCOC(=O)CNC(=O)c1ccccc1OC	none
COc1ccc2c3c([nH]c2c1)[C@H]1C[C@H]2[C@H](C[C@@H](O)[C@H](OC)[C@H]2C(=O)O)CN1CC3	KB-3-1 cytotox inconclusive, IL1B secr inh -81.6, HT1080NT lethal inconclusive, HT1080 IDH1KD tx inconclusive
COc1cc(CC2COC(c3ccc(O)c(OC)c3)C2COC(C)=O)ccc1O (stereo not drawn)	none
CC(Oc1cccc(Cl)c1)C(=O)Nc1nc(-c2ccccn2)cs1 (stereo not drawn)	KB-3-1 cytotox inconclusive, IL1B secr inh -101, HT1080NT lethal inconclusive
CC1CCN(C(=O)Nc2ccc3nc(-c4ccco4)c(-c4ccco4)nc3c2)CC1	KB-V1 MDR tox inconclusive (no result: IL1B secr inh, HT1080NT lethal, HT1080 IDH1KD tx)
CC1=NN(c2ccccc2)C(=O)/C1=C/C=C/C=C/N(C)C	KB-3-1 cytotox inconclusive, HT1080 IDH1KD tx inconclusive
COc1ccc(-n2cc(CN3CCCC3)c(-c3cccc(F)c3)n2)cc1	IL1B secr inh -76.8
COc1ccc(S(=O)(=O)N(CCc2ccccc2)CC(=O)Nc2cccc(OC)c2)cc1	none (no result: IL1B secr inh, HT1080NT lethal, HT1080 IDH1KD tx)
